# Results filed as inconclusive are left out. Calls of active or inactive are those of the source. Rule for the calls, unless noted: active = hit-call score of the fitted dose curve at least 0.9, where 1 is the maximum; inconclusive = response in the unintended direction; inactive = score below 0.9.
# Legend:
# PGR (gene 5241) [1] = target: PGR (gene 5241) (UniProt P06401); assay: TOX21_PR_BLA_Followup_Antagonist_ratio: Tox21 HEK293 Progesterone Receptor (PR) Antagonism Beta-lactamase Follow-Up Assay, Ratio (AID 2283934);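 note: PR-UAS-bla HEK293T cells stimulated with 1 nM R5020 agonist for 16 hr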
# Outline: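 Measured in PR-UAS-bla HEK293T cells co-treated with compound and 1 nM promegestone for 16 hr; beta-lactamase ratio read after 2 h FRET substrate loading, with parallel CellTiter-Glo cytotoxicity.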
# [2] = TOX21_PR_BLA_Followup_Agonist_viability: Viability Assessment in the Tox21 HEK293 Progesterone Receptor (PR) Agonism Beta-lactamase Follow-Up Assay (AID 2283935);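 note: signal loss means lower viability so actives are cytotoxic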
# Outline: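 Viability is read as CellTiter-Glo luminescence, where loss of signal indicates cytotoxicity. The cells are PR-UAS-bla HEK293T given compounds for 16 hr at 37C and 5% CO2, in the same wells used for the bla readout.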
# [3] = TOX21_PR_BLA_Followup_Antagonist_viability: Viability Assessment in the Tox21 HEK293 Progesterone Receptor (PR) Antagonism Beta-lactamase Follow-Up Assay (AID 2283936);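 note: cells exposed to compound with R5020 agonist for 16 h; hits lower the luminescence signal meaning cytotoxicity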
# Outline: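 PR-UAS-bla HEK293T cells in medium with 2% charcoal-stripped FBS were treated with compounds plus R5020 for 16 hr at 37C. After the beta-lactamase read, CellTiter-Glo was added to the same wells and luminescence read after 30 min at room temperature.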
# PGR (gene 5241) [4] = target: PGR (gene 5241) (UniProt P06401); assay: TOX21_PR_LUC_Followup_Antagonist: Tox21 HEK293 Progesterone Receptor (PR) Antagonism Luciferase Follow-Up Assay (AID 2283938);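 note: curve fitted upward as signal gain over DMSO baseline despite antagonist label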
# Outline: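 Luminescence from ONE-Glo was measured 30 min after reagent addition, following 16 h exposure of HEK293-PR-A-luc cells (3,000/well, plated 5 h earlier) to DMSO-dissolved compounds at 37C; DMSO served as baseline.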
# [5] = TOX21_PR_LUC_Followup_Antagonist_viability: Viability Assessment in the Tox21 HEK293 Progesterone Receptor (PR) Antagonism Luciferase Follow-Up Assay (AID 2283940)
# Outline: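 Loss of CellTiter-Glo ATP signal indicates cytotoxicity in HEK293-PR-A-luc cells grown in 10% charcoal-stripped FBS medium, seeded 3,000 per well and incubated 16 h with compound at 37C.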
# [6] = TOX21_PR_LUC_Followup_Agonist_viability: Viability Assessment in the Tox21 HEK293 Progesterone Receptor (PR) Agonism Luciferase Follow-Up Assay (AID 2283941);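 note: loss of signal means cytotoxicity so actives lower viability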
# Outline: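 Seeding: HEK293-PR-A-luc, 3,000 cells/well, 5 h at 37C. Treatment: compound in DMSO, 16 h, 37C. Read: CellTiter-Glo ATP luminescence, signal loss taken as lower viability.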
# PGR (gene 5241) [7] = target: PGR (gene 5241) (UniProt P06401); assay: TOX21_PR_BLA_Followup_Agonist_ratio: Tox21 HEK293 Progesterone Receptor (PR) Agonism Beta-lactamase Follow-Up Assay, Ratio (AID 2283933)
# Outline: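 Ratio-based beta-lactamase reporter signal after 16 hr compound treatment of PR-UAS-bla HEK293T cells at 37C. Substrate loading lasted 2 hr at room temperature.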
# PGR (gene 5241) [8] = target: PGR (gene 5241) (UniProt P06401); assay: TOX21_PR_LUC_Followup_Agonist: Tox21 HEK293 Progesterone Receptor (PR) Agonism Luciferase Follow-Up Assay (AID 2283937; active = hit-call score of the fitted dose curve at least 0.9, where 1 is the maximum; inactive = score below 0.9)
# Outline: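 In HEK293 cells stably expressing PR-A with a luciferase reporter, compounds were incubated 16 h at 37C, and induced luminescence was quantified with ONE-Glo, multiplexed with cell viability.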
# [9] = TOX21_TRB_BLA_Agonist_Followup_viability: Viability Assessment in the Tox21 Thyroid Hormone Receptor beta Agonism Beta-lactamase (BLA) Follow-Up Assay (AID 2283956)
# Outline: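 Viability was read as CellTiter-Glo luminescence in the same wells as the TRb-bla agonist read-out. HEK293T GAL4-TRb LBD cells were treated for 18 h (37C, 5% CO2) at 11 concentrations in triplicate. Fits were bidirectional versus DMSO baseline.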
# Sequence of PGR (gene 5241) (P06401 whole entry, looked up): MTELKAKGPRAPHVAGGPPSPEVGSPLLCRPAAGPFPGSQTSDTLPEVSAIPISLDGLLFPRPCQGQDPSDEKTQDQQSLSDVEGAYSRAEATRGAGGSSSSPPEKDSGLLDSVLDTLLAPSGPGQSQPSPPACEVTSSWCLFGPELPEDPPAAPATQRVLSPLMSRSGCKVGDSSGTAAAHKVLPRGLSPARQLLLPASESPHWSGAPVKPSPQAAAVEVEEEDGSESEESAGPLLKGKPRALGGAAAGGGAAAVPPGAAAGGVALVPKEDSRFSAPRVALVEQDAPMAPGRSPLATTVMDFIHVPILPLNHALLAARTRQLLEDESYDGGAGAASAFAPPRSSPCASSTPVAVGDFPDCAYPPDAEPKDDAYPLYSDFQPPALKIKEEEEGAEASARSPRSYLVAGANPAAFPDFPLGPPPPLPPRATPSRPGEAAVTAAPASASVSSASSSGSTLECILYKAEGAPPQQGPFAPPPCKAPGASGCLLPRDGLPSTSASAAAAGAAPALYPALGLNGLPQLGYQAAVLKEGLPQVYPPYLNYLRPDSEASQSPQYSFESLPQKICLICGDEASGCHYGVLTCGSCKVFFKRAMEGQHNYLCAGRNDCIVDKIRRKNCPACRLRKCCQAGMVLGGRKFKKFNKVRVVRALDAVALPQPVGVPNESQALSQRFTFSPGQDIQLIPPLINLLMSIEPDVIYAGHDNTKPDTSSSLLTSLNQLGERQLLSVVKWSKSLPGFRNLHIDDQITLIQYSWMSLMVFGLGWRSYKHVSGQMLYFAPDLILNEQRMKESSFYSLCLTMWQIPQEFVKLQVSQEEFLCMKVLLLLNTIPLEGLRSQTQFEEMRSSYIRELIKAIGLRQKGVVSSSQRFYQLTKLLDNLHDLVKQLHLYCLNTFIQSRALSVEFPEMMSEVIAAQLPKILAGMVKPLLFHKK
smiles,measurement,setting,value
O=C1CN=C(c2ccccc2)c2cc(Cl)ccc2N1CC1CC1,AC50,PGR (gene 5241) [1],23 µM (active)
same,outcome,[2],inactive
same,outcome,[3],inactive
same,outcome,PGR (gene 5241) [4],inactive
same,outcome,[5],inactive
same,outcome,[6],inactive
CCC(=O)O[C@@H]1C=C2CCC3C(CCC4(C)C3CC[C@@H]4OC(=O)CC)C2CC1 (stereo partly specified),AC50,PGR (gene 5241) [7],4.48 µM (active)
same,outcome,PGR (gene 5241) [1],inactive
same,outcome,[2],inactive
same,AC50,PGR (gene 5241) [8],0.165 µM (active)
same,outcome,PGR (gene 5241) [4],inactive
same,outcome,[6],inactive
C[C@]12CC[C@H]3[C@@H](CCC4=CC(=O)CC[C@@H]43)[C@@H]1CC[C@@H]2OC(=O)CCC1CCCCC1,AC50,PGR (gene 5241) [7],2.39 µM (active)
same,outcome,PGR (gene 5241) [1],inactive
same,outcome,[2],inactive
same,outcome,[3],inactive
same,AC50,PGR (gene 5241) [8],0.0731 µM (active)
same,outcome,PGR (gene 5241) [4],inactive
same,outcome,[5],inactive
same,outcome,[6],inactive
C[C@]12CC[C@H]3C(=CCc4cc(O)ccc43)[C@@H]1CCC2=O,outcome,[9],inactive
Cc1cc(C)nc(NS(=O)(=O)c2ccc(N)cc2)n1,outcome,[9],inactive
Nc1ccc(Cl)cc1C(=O)c1ccccc1F,outcome,PGR (gene 5241) [7],inactive
same,AC50,PGR (gene 5241) [1],17.3 µM (active)
same,outcome,[2],inactive
same,outcome,[3],inactive
same,outcome,PGR (gene 5241) [8],inactive
same,outcome,PGR (gene 5241) [4],inactive
same,outcome,[5],inactive
same,outcome,[6],inactive
Oc1ccccc1,outcome,[9],inactive
NCC(=O)CCC(=O)O,outcome,[9],inactive
CC(CCO)CCCC(C)(C)O (stereo unspecified),outcome,[9],inactive
CC1=C(/C=C/C(C)=C/C=C/C(C)=C\C(=O)O)C(C)(C)CCC1,outcome,[9],inactive
O=Cc1ccccc1S(=O)(=O)O,outcome,[9],inactive
C[C@]12CC[C@H]3[C@@H](CCC4=CC(=O)CC[C@@H]43)[C@@H]1CC[C@@H]2OC(=O)CCc1ccco1,AC50,PGR (gene 5241) [7],2.16 µM (active)
same,outcome,PGR (gene 5241) [1],inactive
same,outcome,[2],inactive
same,outcome,[3],inactive
same,AC50,PGR (gene 5241) [8],0.0275 µM (active)
same,outcome,PGR (gene 5241) [4],inactive
